Data taken from PubChem BioAssay AID1159602 (The Scripps Research Institute Molecular Screening Center, 2016).
Hit rate of the full screen: of about 22,000 compounds, about 220 (1%) were called active. Many of the other results were omitted from the sample, so actives are more common in it than they were. Unmarked numbers belong to inactive results. No stated cut-off is given here; in the data, active means inhibition above about 35%; inactive means the rest.

target: Mitogen-activated protein kinase kinase kinase 5 (Homo sapiens) (UniProt Q99683); experiment: blockers of MAP3K5 kinase activity – biochemical, AlphaScreen, primary screen (AID 1159602); details: AlphaScreen MKK6 phosphorylation by ASK1, luminescence; at 7.44 µM; active compounds read high;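 further: 0% = median of compound wells and 100% = no enzyme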
Sequence (Q99683 whole entry, looked up): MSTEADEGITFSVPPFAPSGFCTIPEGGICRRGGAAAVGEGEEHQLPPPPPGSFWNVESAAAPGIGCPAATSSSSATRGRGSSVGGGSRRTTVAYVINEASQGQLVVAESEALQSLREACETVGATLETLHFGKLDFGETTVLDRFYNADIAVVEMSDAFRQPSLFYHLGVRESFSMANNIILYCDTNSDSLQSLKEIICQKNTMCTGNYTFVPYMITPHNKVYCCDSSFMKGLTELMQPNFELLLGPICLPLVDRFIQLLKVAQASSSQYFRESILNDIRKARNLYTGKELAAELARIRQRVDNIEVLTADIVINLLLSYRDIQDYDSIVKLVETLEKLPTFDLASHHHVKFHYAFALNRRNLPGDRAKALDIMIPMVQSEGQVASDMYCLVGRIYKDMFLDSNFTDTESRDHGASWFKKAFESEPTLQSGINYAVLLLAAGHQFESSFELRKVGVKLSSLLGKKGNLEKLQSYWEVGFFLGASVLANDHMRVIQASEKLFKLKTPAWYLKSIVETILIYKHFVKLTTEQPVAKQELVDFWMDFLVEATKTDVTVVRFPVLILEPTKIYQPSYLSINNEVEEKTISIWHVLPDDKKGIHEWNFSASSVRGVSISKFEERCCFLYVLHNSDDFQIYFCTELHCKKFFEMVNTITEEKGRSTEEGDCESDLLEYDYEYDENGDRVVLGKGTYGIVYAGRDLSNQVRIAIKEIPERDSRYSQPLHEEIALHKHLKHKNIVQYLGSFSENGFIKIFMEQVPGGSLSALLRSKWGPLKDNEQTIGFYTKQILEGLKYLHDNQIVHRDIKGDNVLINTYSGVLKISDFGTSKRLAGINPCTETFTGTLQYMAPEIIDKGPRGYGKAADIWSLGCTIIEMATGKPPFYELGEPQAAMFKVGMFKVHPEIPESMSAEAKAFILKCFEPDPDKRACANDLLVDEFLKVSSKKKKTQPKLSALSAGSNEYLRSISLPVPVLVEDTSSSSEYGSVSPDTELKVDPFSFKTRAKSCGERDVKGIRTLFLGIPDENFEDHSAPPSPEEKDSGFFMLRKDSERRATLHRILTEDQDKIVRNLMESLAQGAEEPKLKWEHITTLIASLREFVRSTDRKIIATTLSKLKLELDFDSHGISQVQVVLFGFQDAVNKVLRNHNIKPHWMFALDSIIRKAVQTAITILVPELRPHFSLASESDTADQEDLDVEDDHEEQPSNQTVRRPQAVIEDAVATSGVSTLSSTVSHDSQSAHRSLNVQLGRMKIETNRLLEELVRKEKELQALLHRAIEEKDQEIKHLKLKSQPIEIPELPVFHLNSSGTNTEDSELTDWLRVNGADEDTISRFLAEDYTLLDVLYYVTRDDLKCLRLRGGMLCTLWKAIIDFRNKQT

| SMILES | inhibition |
| --- | --- |
| CC(=O)Nc1ccc(Nc2ccnc(N3CCC(N4CCOCC4)CC3)n2)cc1 | -0.1% |
| COc1cc(Nc2nc(N3CCc4ccccc4C3)nc3c2ncn3-c2ccccc2)cc(OC)c1OC | 38.8% (active) |
| CNC(=O)c1cc(F)ccc1Nc1cc(Nc2ccc3c(c2)CCC(=O)N3)ncc1C(F)(F)F | 2.41% |
| FC(F)(F)c1cccc(CNc2nc(N3CCN(c4ccccn4)CC3)nc3c2ncn3-c2ccsc2)c1 | 40.9% (active) |
| O=C(Nc1ccncc1)OC1CCN(C(=O)[C@H](O)COc2ccc(Br)cc2)CC1 | -3.38% |
| COc1cc(-c2cn[nH]c2)ccc1C(=O)NCCc1cccs1 | 15.3% |
| CC(=O)c1cccc(-c2nc3ccc(C(=O)NCCO)cc3s2)c1 | 0.91% |
| Cc1nn(C)c(C)c1-c1nc(C(=O)NCCc2ccc(O)cc2)cs1 | 4.91% |
| COc1ccc2c(c1)C[C@H](C(=O)Nc1ccc(-c3cn[nH]c3)cc1N(C)CCN(C)C)NC2 | 5.32% |
| Cc1cc(NCc2cccnc2)nc(-c2ccc(C(N)=O)cc2)n1 | 1.31% |
| c1cnc(Nc2nc(NC3CC3)c3[nH]cnc3n2)cn1 | -8.13% |
| Nc1nc(N2CCN(c3ccccn3)CC2)nc2c1ncn2-c1ccsc1 | 1.87% |
| FC(F)(F)c1cccc(CNc2nc(N3CCN(Cc4ccc5c(c4)OCO5)CC3)nc3c2ncn3-c2ccccc2)c1 | 36.7% (active) |
| Cc1cc(NC2CCN(Cc3ccccc3)CC2)nc(Nc2ccccc2)n1 | 12.7% |
| CCN(CC)C(=O)C1CCCN(c2nc(Nc3ccc(NC(C)=O)cc3)c3ncn(C4CCCCC4)c3n2)C1 (stereo not drawn) | -11% |
| O=C(NCCN1CCOCC1)c1ccc2nc(N3CCCC3CO)sc2c1 (stereo not drawn) | 3.28% |
| c1ccc(-n2cnc3c(NCCN4CCOCC4)nc(Nc4ccc(-n5ccnc5)cc4)nc32)cc1 | 5.99% |
| CCCNC(=O)c1cncc(-c2ccccc2)c1 | -0.96% |
| O=C(Nc1ccc2[nH]ncc2c1)C1CCN(C(=O)[C@H](O)c2cccc(Cl)c2)C1 (stereo partly drawn) | -11.7% |
| c1ccc(-n2cnc(-c3ccnc(Nc4ccc(N5CCOCC5)cc4)c3)n2)cc1 | 9.1% |
| FC(F)(F)c1cccc(CNc2nc(Nc3ccc(N4CCOCC4)cc3)nc3c2ncn3-c2ccsc2)c1 | 41.6% (active) |

| SMILES | inhibition |
| --- | --- |
| COc1ccc(CCNc2cc(NCc3cccnc3)nc(N)n2)cc1 | -6.16% |
| COc1ccc(CCNC(=O)c2cccc(-c3ccc(C(N)=O)cc3)n2)cc1 | 0.41% |
| O=C(NCCN1CCOCC1)c1cccc(-n2ncc3cc(Nc4ccccc4F)ccc32)n1 | -7.35% |
| COc1cc2nc(Nc3nccc4ccccc34)nc(Nc3ccccc3)c2cc1OC | -29.2% |
| COc1cc2nc(NCc3cccnc3)nc(NCCN3CCOCC3)c2cc1OC | -7.09% |
| Cc1ccccc1-c1cscc1Nc1cnn(-c2cccc(C(=O)Nc3ccc(N4CCOCC4)cc3)c2)c1 | 37.8% (active) |
| CCCNc1nc(-c2cccc(C(C)=O)c2)nc2nc[nH]c12 | 6.62% |
| CN(C)c1cccc(Nc2nc3ccc(C(=O)Nc4ccc(N5CCOCC5)cc4)cc3s2)c1 | 29% |
| O=C1CCCN1CCCNc1cc(NCc2cccnc2)ncn1 | 2.26% |
| c1ccc(CN2CCC(Nc3nc(Nc4ccc(N5CCOCC5)cc4)c4ncn(C5CCCCC5)c4n3)CC2)cc1 | 22.4% |
| O=C(NCc1nc2ccccc2[nH]1)c1cc(N2CCCC2CO)nc2ccccc12 (stereo not drawn) | 7.25% |
| Cc1cc(Nc2ccc(N3CCOCC3)cc2)nc(NCc2ccc3c(c2)OCO3)n1 | 37.3% (active) |
| O=C(NC1CC1)c1ccc(-c2nc(NC3CC3)c3ncn(C4CCCCC4)c3n2)cc1 | -4.59% |
| Nc1nc(NCc2nc3ccccc3[nH]2)cc(N2CCN(Cc3ccc4c(c3)OCO4)CC2)n1 | 1.22% |
| c1ccc2[nH]c(CNc3ncnc4nc(Nc5ccncn5)[nH]c34)nc2c1 | -8.27% |
| O=C(NCCN1CCOCC1)C1CCN(c2ccc(Nc3ccccc3)nn2)CC1 | 6.22% |
| Cc1ccc(C(=O)N2CCCC(Nc3cccc4cncc(C)c34)C2)cc1F (stereo not drawn) | -24.3% |
| COc1cc(NC(=O)c2cnc(-c3ccccc3)s2)cc(OC)c1OC | 15% |
| COc1ccc(-c2cc(C(=O)Nc3ccc(N4CCOCC4)cc3)ccn2)cc1 | 11.5% |
| COc1ccc(CCNc2cc(-c3ccc(OC)cc3)nc(N)n2)cc1 | -5.04% |
| COc1ccc(CCNc2nc(-c3ccccc3)nc3c2ncn3CCN2CCCC2=O)cc1 | -23.4% |

| SMILES | inhibition |
| --- | --- |
| Nc1cccc(-c2nc(NCCc3ccc(O)cc3)c3ncn(Cc4ccc(C(F)(F)F)cc4)c3n2)c1 | 3.28% |
| COc1ccc(-c2nc(Nc3cc(OC)c(OC)c(OC)c3)c3ncn(C(C)C)c3n2)cc1 | 9.01% |
| CC(C)n1cnc2c(NCc3ccccc3)nc(NC3CCC(O)CC3)nc21 (stereo not drawn) | -16.8% |
| CC(C)n1c(N2CCOCC2)nc2c(Nc3ccc(Oc4ccccc4)cc3)ncnc21 | -3.94% |
| Cc1cnc(N2CCc3ccccc3C2)nc1NCCN(C(C)C)C(C)C | -16.8% |
| CC(C)n1cnc2c(NC3CCN(Cc4ccccc4)CC3)nc(NC3CCN(Cc4ccccc4)CC3)nc21 | 8.61% |
| CCCNc1cc(NC2CCN(Cc3ccccc3)CC2)nc(N)n1 | 6.95% |
| COc1ccc(CCNc2ncnc3c2nc(Nc2cccc(N(C)C)c2)n3C(C)C)cc1 | 27.5% |
| CCNc1nc(C)cc(Nc2ccc(N3CCOCC3)cc2)n1 | 30.4% |
| Cc1cnc(Nc2cnccn2)nc1NCc1cccnc1 | -9.12% |
| Cc1cc(NCc2nc3ccccc3[nH]2)nc(N2CCOCC2)n1 | -7.53% |
| O=C(NCC(O)c1ccc(Br)cc1)c1cn(-c2cccc3c(=O)[nH]ccc23)nn1 (stereo not drawn) | 13.4% |
| CCCNC(=O)c1csc(Nc2nc3ccccc3n2C)n1 | -7.28% |
| Cc1cnc(Nc2ccc(N3CCOCC3)cc2)nc1Nc1ccccc1-c1ncn[nH]1 | -18% |
| O=C1CCCN1CCCNc1nccc(NC2CCN(Cc3ccccc3)CC2)n1 | -6.87% |
| O=C1CCCN1CCCNc1nc(N2CCN(Cc3ccc4c(c3)OCO4)CC2)nc2c1ncn2-c1ccccc1 | 14.4% |
| CCNc1nc(C(=O)NCc2ccccc2)cs1 | -2.48% |
| O=C(Nc1ccc(N2CCOCC2)cc1)c1cccc(N2CCC(N3CCOCC3)CC2)n1 | 13.2% |
| COc1cc2nc(Nc3ncccn3)nc(Nc3cc(OC)c(OC)c(OC)c3)c2cc1OC | 14.3% |
| O=C(Cc1ccc(Br)cc1)N1CCCC(Nc2cccc3cnccc23)C1 (stereo not drawn) | -21.7% |
| Fc1cnc(Nc2ccc(N3CCNCC3)cc2)cc1-n1cnc(Nc2ccccc2)n1 | 56.6% (active) |

| SMILES | inhibition |
| --- | --- |
| FC(F)(F)c1ccc(Cn2cnc3c(NC4CCN(Cc5ccccc5)CC4)nc(Nc4nccc5ccccc45)nc32)cc1 | 7.54% |
| CN(C)c1cccc(Nc2nccc(Nc3ccccc3)n2)c1 | 13% |
| Cc1noc(C)c1-c1cc(C(=O)NCc2cccc(C(F)(F)F)c2)ccn1 | 1.72% |
| CC(C)n1c(Nc2ccccc2)nc2c(NCc3cccc(C(F)(F)F)c3)ncnc21 | -21.3% |
| O=C(NC1CC1)c1ccc(-c2nc(C(=O)NCc3cccc(C(F)(F)F)c3)cs2)cc1 | -7.56% |
| CCCNc1nc(N2CCc3ccccc3C2)nc2c1ncn2-c1ccccc1 | 6.17% |
| CC(=O)Nc1ccc(Nc2ncnc3c2nc(NCCN2CCOCC2)n3C(C)C)cc1 | -3.14% |
| FC(F)(F)c1ccc(Cn2cnc3c(Nc4ccc(Oc5ccccc5)cc4)nc(N4CCOCC4)nc32)cc1 | 18% |
| COc1ccc(CNc2nc(-c3cccc(OC(F)(F)F)c3)nc3c2ncn3C(C)C)cc1 | -11.1% |
| COc1ccc(CCNc2ncnc3nc(-c4ccc(C(N)=O)cc4)[nH]c23)cc1 | -0.94% |
| O=C(NC1CC1)c1ccc(-c2ccc(C(=O)NCc3cccc(C(F)(F)F)c3)s2)cc1 | 4.99% |
| CC(C)n1cnc2c(NC3CCN(Cc4ccccc4)CC3)nc(Nc3ccc(N4CCOCC4)cc3)nc21 | 45% (active) |
| COc1cc(Nc2nc(Nc3cccc(N(C)C)c3)nc3nc[nH]c23)cc(OC)c1OC | 27% |
| Nc1cccc(-c2cncc(C(=O)NCCOc3ccccc3)c2)c1 | 1.06% |
| O=C(NCCO)c1ccc2nc(NCCN3CCOCC3)sc2c1 | -9.95% |
| c1ccc(N2CCN(c3nc(NCc4nc5ccccc5[nH]4)c4ncn(-c5ccsc5)c4n3)CC2)nc1 | -8.09% |
| O=C(NCCOc1ccccc1)c1cnc(Nc2cccnc2)s1 | 4.63% |
| O=C(NCc1ccccc1)c1ccnc(Nc2nccc3ccccc23)c1 | -2.15% |
| c1ccc(CNc2nc(Nc3cccnc3)nc3c2ncn3-c2ccccc2)cc1 | 8.4% |
| Nc1nc(Nc2ccc(N3CCOCC3)cc2)cc(-c2ccc3[nH]ccc3c2)n1 | 41.8% (active) |
